# Measured values reported in ChEMBL document CHEMBL4296182, “CO-ADD screening of NIH NCI Diversity Set V”.
# Screen size: about 23,000 compounds; about 30 (0.1%) showed an effect of 50% or more. The sample holds strong results, similar compounds and a random draw of the others, so the mix is not that of the screen. Measured potencies and affinities stand elsewhere.
# Test system: Pseudomonas aeruginosa
# Details: Concentration 20 uM; ASSAY_TEST Inhibition of Bacterial Growth; detection method Absorption (OD600); MEDIA CAMHB; plate type 384well; NBS; CORNING #3640; time 18 hr
row,Structure (SMILES),Inhibition [%]
1,OCc1ncccc1O,3.5
2,Oc1ccnc2c(Cl)cccc12,-8.65
3,Oc1ccc2ccccc2c1/N=N/c1ccc(F)cc1,0.71
4,O=[N+]([O-])c1cccc(/C=C/c2ccccn2)c1,19.15
5,CSc1nc(S)c2[nH]c(S)nc2n1,6.05
6,Cc1ccc(/N=N/c2ccc(N)cc2C)c(S(N)(=O)=O)c1,-1.43
7,COc1ccc(/C(C#N)=C/c2cccnc2)cc1,11.13
8,C=CCC(CC)C(=O)NC(=O)N1CCCc2ccccc21 (centres undefined),-1.54
9,C=C1S/C(=N\c2c(C)cccc2Cl)N(C(=O)c2sc3ccccc3c2Cl)C12CCCCC2,-6.03
10,COC1OC(CO)C(N=C(C)C)C1O (centres undefined),-2.66
11,c1ccc(Nc2cccc3c(Nc4ccccc4)cccc23)cc1,21.7
12,O=C(Nc1cccnc1)c1cccc([N+](=O)[O-])c1,8.42
13,COC1OC(O)C(NC(=O)C(F)(F)F)CC1O (centres undefined),6.88
14,O=C1CSCc2nc3ccccc3n21,23.81
